Assay results reported in PubChem BioAssay.
Where “and” joins values, the source holds several entries; their conditions need not be identical. Identical values can stand only once. Calls of active or inactive are those of the source.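 Rule for the calls, unless noted: active = normalized viability below 100% at a tested concentration; inactive = the rest.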

Key:
[1] = Wnt pathway potentiators raising nuclear beta-catenin – imaging, WNT3A-conditioned medium, mouse C2C12, NPC library, primary screen (AID 1117326; in the data active = nuclear beta-catenin stimulation mostly above about 4.2%, no sharp cut-off; inactive = mostly below about 10%); conditions: stronger effect = higher value
[2] = stimulators of insulin release from INS-1E, primary screen, cell-based, 5 mM glucose, NPC library (AID 1117329;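 active = compound raises insulin release from rat beta cells at 5 mM glucose, no numeric limit stated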); conditions: rat INS-1E insulin secretion, at 10 µM, stronger effect = higher value
[3] = growth inhibition of GSK3B-pretreated HCT116 cells – cell-based, CellTiter-Glo, 0.2 to 20 µM (AID 1117336;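 active = compounds lowering colon cancer cell viability after pretreatment blocking the GSK3B kinase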); conditions: HCT116 viability after GSK3B inhibitor, at 20 µM, stronger effect = higher value
[4] = inhibition of endothelial tube formation, primary screen, imaging, VEGF stimulated, CD31 staining, tube area, NPC library (AID 1117340;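 active = compound that reduces growth-factor-driven endothelial tube area in a mixed cell culture, no cutoff stated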); conditions: VEGF-stimulated ADSC/ECFC co-culture, at 10 µM, stronger effect = higher value
[5] = GLP1 release stimulators, primary, NCI-H716, NPC library (AID 1117341;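 active = compound raises GLP1 secretion from the human gut endocrine cells, with no numeric limit stated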); conditions: NCI-H716 cells, at 10 µM, stronger effect = higher value
[6] = HCT116 colon cancer cell growth inhibition, primary screen, CellTiter-Glo luminescence, NPC library (AID 1117342;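 active = compounds that lower survival of HCT116 colon cancer cells in the luminescence readout, no numeric limit stated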); conditions: at 20 µM (top of the series)
[7] = reduced SW480 viability measured with CellTiter-Glo, NPC library, primary (AID 1117343;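 active = compounds that lower viability of the colon cancer cells in the luminescence readout, with no numeric limit stated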); conditions: CellTiter-Glo luminescence; at 20 µM (top of the series)
[8] = NPC library primary testing for decreased DLD-1 cell viability via CellTiter-Glo (AID 1117346;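 active = compounds that lower survival of DLD-1 colon cancer cells in the luminescence readout, no cutoff given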); conditions: DLD-1 viability, CellTiter-Glo luminescence; at 20 µM (top of the series)
[9] = molecular target: 6-phosphogluconate dehydrogenase, decarboxylating (Homo sapiens) (UniProt P52209); test: inhibition of human phosphogluconate dehydrogenase – biochemical, recombinant enzyme, NADPH absorbance, primary screen (AID 1159550;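 active = at least 20% inhibition of 6-phosphogluconate dehydrogenase activity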); conditions: recombinant 6PGD, NADPH absorbance 341 nm; at 10 µM; stronger effect = higher value
Sequence of 6-phosphogluconate dehydrogenase, decarboxylating (Homo sapiens) (P52209 whole entry, looked up): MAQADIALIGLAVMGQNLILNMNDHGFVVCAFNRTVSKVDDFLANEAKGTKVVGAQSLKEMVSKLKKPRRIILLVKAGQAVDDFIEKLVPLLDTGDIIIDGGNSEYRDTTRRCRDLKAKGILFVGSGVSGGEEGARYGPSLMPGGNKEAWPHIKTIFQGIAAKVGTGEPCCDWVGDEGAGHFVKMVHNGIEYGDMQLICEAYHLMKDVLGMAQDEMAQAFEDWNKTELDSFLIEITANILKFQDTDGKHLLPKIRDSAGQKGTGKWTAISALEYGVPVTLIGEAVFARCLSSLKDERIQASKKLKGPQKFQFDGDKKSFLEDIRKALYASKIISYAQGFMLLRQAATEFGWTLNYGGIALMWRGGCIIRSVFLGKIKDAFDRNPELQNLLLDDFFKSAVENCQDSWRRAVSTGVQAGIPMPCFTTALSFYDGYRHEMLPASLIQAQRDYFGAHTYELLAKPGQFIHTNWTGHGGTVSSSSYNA

[10] = modulation of C. elegans fzo-1 (AID 1259413; call rule not given here;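 note: fzo-1 mutant C. elegans worms in liquid wells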); conditions: C. elegans fzo-1 modulator screen, mean read-out; stronger effect = higher value
[11] = EMT-state selective cytotoxicity in co-culture – imaging, PC-3E GFP, TEM4-18 mCherry, primary screen (AID 1345086;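 active = compounds killing one labelled cell type while sparing the other, by normalised counts and ratio limits, not self-fluorescent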;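 for all read-outs here: cells exposed to compound for 72 h before imaging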;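 for red/green cell ratio (normalised): normalised mesenchymal count divided by normalised epithelial count so high means epithelial killing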); conditions: PC-3E GFP / TEM4-18 mCherry co-culture, imaging cell counts, at 1 µM; for red/green cell ratio (normalised): actives lie on both sides, counts scaled to control wells, 1 = unselective
[12] = MELAS cybrid and Rieske KO viability enhancers – cell-based, MELAS cybrids, Rieske KO mouse fibroblasts, CellTiter-Glo, primary screen (AID 1508586;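 active = mean z-score across replicates of 1.96 or higher in either the MELAS or the Rieske mutant cell line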;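 note: z relative to plate mean and SD of compound and empty wells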); conditions: low glucose
[13] = molecular target: NAD(+) hydrolase SARM1 (Homo sapiens) (UniProt Q6SZW1); test: blocking NAD cleavage by SARM1 SAM-TIR – cell lysate, NAD-Glo luminescence (AID 1508614;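 active = compound whose remaining NAD level is above about 45 nM, limit read from the data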;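 note: higher remaining NAD means stronger inhibition of SARM1 NADase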); conditions: SAM-TIR HEK293T lysate NADase, at 1 µM, stronger effect = higher value
Sequence of NAD(+) hydrolase SARM1 (Homo sapiens) (Q6SZW1 whole entry, looked up, the tested form may be a part): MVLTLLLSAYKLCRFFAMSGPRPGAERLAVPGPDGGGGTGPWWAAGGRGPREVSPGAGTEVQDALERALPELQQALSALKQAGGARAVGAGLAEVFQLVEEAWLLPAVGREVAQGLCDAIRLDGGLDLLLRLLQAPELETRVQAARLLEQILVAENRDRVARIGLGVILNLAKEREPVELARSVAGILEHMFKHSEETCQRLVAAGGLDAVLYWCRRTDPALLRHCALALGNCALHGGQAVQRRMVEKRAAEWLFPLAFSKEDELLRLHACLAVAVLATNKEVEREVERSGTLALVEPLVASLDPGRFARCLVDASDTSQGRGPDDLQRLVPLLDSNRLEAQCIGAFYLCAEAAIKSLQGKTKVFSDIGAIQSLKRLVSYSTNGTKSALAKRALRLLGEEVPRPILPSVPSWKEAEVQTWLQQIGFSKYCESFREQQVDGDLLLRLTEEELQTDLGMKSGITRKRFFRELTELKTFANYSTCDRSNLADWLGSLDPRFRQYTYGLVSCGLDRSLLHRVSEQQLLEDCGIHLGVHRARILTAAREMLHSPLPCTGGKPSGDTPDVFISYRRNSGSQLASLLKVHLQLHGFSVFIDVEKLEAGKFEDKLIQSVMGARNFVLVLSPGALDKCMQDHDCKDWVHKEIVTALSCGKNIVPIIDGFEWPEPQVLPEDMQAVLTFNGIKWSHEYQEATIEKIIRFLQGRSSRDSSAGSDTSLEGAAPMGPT

[14] = molecular target: Mitogen-activated protein kinase 7 (Homo sapiens) (UniProt Q13164); test: Gal4-ERK5 driven luciferase induction – cell-based, HTS, primary screen (AID 1508626;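 active = luciferase signal above three times the same-plate solvent-only control wells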;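 note: luciferase driven by Gal4-ERK5 fusion binding five Gal4 sites before minimal TATA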); conditions: HeLa Gal4-ERK5 transactivation, 18 h, at 5 µM, stronger effect = higher value
Sequence of Mitogen-activated protein kinase 7 (Homo sapiens) (Q13164 whole entry, looked up, the tested form may be a part): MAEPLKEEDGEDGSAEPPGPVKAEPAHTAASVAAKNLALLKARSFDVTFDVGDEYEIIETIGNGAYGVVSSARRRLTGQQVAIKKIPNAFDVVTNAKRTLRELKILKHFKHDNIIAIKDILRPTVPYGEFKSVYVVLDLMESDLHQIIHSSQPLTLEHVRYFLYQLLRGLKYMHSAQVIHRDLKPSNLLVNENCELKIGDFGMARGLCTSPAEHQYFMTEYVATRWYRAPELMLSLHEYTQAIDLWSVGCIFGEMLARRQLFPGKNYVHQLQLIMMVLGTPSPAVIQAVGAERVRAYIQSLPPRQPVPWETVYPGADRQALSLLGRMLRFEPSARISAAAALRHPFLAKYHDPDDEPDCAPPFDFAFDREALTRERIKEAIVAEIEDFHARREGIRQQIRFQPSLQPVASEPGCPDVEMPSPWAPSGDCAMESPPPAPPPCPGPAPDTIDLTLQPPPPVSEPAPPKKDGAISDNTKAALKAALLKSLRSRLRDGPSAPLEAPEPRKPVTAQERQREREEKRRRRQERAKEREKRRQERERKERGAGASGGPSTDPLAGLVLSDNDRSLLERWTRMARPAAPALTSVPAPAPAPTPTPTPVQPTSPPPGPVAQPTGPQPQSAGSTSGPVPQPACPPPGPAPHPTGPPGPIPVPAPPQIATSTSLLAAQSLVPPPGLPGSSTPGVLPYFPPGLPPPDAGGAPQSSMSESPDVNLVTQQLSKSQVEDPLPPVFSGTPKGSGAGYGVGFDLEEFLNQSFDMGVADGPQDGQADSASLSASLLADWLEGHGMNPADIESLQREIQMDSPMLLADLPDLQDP

F380Y = test: BK channel mutant inhibitors and activators – cell-based, U2OS BacMam, thallium flux, beta subunits, selectivity assay, profiling panel (AID 1259406;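 active = thallium flux through the channel raised or lowered by more than 3 SD from vehicle-only wells, actives on both sides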;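 note: initial slope of Thallos dye fluorescence rise after thallium is added; log ratio against the mean of 0.3% DMSO vehicle wells on the same plate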); conditions: U2OS BacMam BK variants, at 30 µM
F380Y/beta1 = test: as above; conditions: U2OS BacMam BK variants, at 30 µM
F380Y/beta2Delta = test: as above; conditions: U2OS BacMam BK variants, at 30 µM
F380Y/beta4 = test: as above; conditions: U2OS BacMam BK variants, at 30 µM
[15] = molecular target: Calcium-activated potassium channel subunit alpha-1 (Homo sapiens) + Leucine-rich repeat-containing protein 26 (Homo sapiens) (UniProt Q12791+Q2I0M4); test: as above; conditions: U2OS BacMam BK variants, F380Y/Slo1WT/gamma1, at 30 µM
Sequence of Calcium-activated potassium channel subunit alpha-1 (Homo sapiens) + Leucine-rich repeat-containing protein 26 (Homo sapiens) (Q2I0M4 whole entry, looked up, one chain of several): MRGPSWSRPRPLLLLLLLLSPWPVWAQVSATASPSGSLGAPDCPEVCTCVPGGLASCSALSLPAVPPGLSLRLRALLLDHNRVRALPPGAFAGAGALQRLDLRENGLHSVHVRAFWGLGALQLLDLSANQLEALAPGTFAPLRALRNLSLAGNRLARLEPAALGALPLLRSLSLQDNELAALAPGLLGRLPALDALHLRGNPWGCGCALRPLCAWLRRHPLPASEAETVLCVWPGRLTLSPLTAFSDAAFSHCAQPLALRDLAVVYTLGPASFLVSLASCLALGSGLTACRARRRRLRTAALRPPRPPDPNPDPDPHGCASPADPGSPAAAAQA

[16] = drug combination growth inhibition, ovarian cancer – cell-based, oncology-focused library, rucaparib conditional, profiling panel (AID 1508598); conditions: patient-derived ovarian cancer cells, CellTiter-Glo viability, 144 h, stronger effect = lower value
[17] = measured here: epithelial PC-3E GFP cell survival
[18] = measured here: mesenchymal TEM4-18 mCherry cell survival
[19] = MELAS cybrid survival, CellTiter-Glo 48 h, stronger effect = higher value
[20] = Rieske KO mouse fibroblast survival, CellTiter-Glo 72 h

O=C(O)CCC(=O)C(=O)O
inactive: nuclear beta-catenin stimulation ([1]; at 10 µM) -1.7% | insulin secretion stimulation [2] -2.2% | viability decrease [3] 0.1% | tube area decrease [4] -17.8% | GLP1 secretion stimulation [5] -1.6% | inhibition of viability [6] -1.4% | viability decrease (inhibition) [7] 2.9% | viability decrease (inhibition) [8] -7.5%
-0.1%: nuclear beta-catenin stimulation ([1]; stimulation, at 2 µM)

NNC(=O)c1ccncc1
1.01: normalised cell number [11, 17]
-1.2%: nuclear beta-catenin stimulation ([1]; stimulation, at 2 µM)
inactive: nuclear beta-catenin stimulation ([1]; at 10 µM) -1.9% | insulin secretion stimulation [2] -0.1% | viability decrease [3] -2.7% | tube area decrease [4] -10.4% | GLP1 secretion stimulation [5] 0.3% | inhibition of viability [6] 9.9% | viability decrease (inhibition) [7] 10.1% | viability decrease (inhibition) [8] 6.5% | inhibition [9] 6.29% | mean signal [10] 247 | red/green cell ratio (normalised) [11] 1.18 | z-score [12, 19] -0.127 and -0.162 and -0.645 | remaining NAD [13] 10 nM | luciferase signal [14] 36 AU | log fold change Tl+ flux (F380Y) 0.00909 | log fold change Tl+ flux (F380Y/beta1) 0.0138 | log fold change Tl+ flux (F380Y/beta2Delta) 0.00988 | log fold change Tl+ flux (F380Y/beta4) 0.0513 | log fold change Tl+ flux [15] 0.0222
1.19: normalised cell number [11, 18]
0.295 and -0.273 and 1.51: z-score [12, 20]

CC1=C(/C=C/C(C)=C/C=C/C(C)=C/C(=O)O)C(C)(C)CCC1
0.93: normalised cell number [11, 18]
0.0426 and 0.864: z-score [12, 20]
1.34: normalised cell number [11, 17]
active: viability decrease [3] 102% | inhibition of viability [6] 102% | viability decrease (inhibition) [7] 142% | viability decrease (inhibition) [8] 104% | viability ([16]; at 0.313 µM, OCI-P5x cells, with rucaparib 20 µM, 100% = cells with rucaparib alone) 98.8% | viability ([16]; at 1.25 µM, OCI-P5x cells, with rucaparib 20 µM, 100% = cells with rucaparib alone) 92.2% | viability ([16]; at 5 µM, OCI-P5x cells, with rucaparib 20 µM, 100% = cells with rucaparib alone) 93.6% | viability ([16]; at 5 µM, OCI-P5x cells, without rucaparib) 99.6%
inactive: nuclear beta-catenin stimulation ([1]; at 10 µM) 8.6% | insulin secretion stimulation [2] 1.8% | tube area decrease [4] -33.9% | GLP1 secretion stimulation [5] 14.4% | inhibition [9] -0.523% | mean signal [10] 223 | red/green cell ratio (normalised) [11] 0.69 | z-score [12, 19] -0.0661 and 0.992 | viability ([16]; at 0.000305 µM, OCI-C5x cells, with rucaparib 10 µM, 100% = cells with rucaparib alone) 106% | viability ([16]; at 0.000305 µM, OCI-C5x cells, without rucaparib) 135% | viability ([16]; at 0.000305 µM, OCI-P5x cells, with rucaparib 20 µM, 100% = cells with rucaparib alone) 102% | viability ([16]; at 0.000305 µM, OCI-P5x cells, without rucaparib) 120% | viability ([16]; at 0.00122 µM, OCI-C5x cells, with rucaparib 10 µM, 100% = cells with rucaparib alone) 106% | viability ([16]; at 0.00122 µM, OCI-C5x cells, without rucaparib) 121% | viability ([16]; at 0.00122 µM, OCI-P5x cells, with rucaparib 20 µM, 100% = cells with rucaparib alone) 105% | viability ([16]; at 0.00122 µM, OCI-P5x cells, without rucaparib) 119% | viability ([16]; at 0.00488 µM, OCI-C5x cells, with rucaparib 10 µM, 100% = cells with rucaparib alone) 124% | viability ([16]; at 0.00488 µM, OCI-C5x cells, without rucaparib) 115% | viability ([16]; at 0.00488 µM, OCI-P5x cells, with rucaparib 20 µM, 100% = cells with rucaparib alone) 108% | viability ([16]; at 0.00488 µM, OCI-P5x cells, without rucaparib) 120% | viability ([16]; at 0.0195 µM, OCI-C5x cells, with rucaparib 10 µM, 100% = cells with rucaparib alone) 106% | viability ([16]; at 0.0195 µM, OCI-C5x cells, without rucaparib) 111% | viability ([16]; at 0.0195 µM, OCI-P5x cells, with rucaparib 20 µM, 100% = cells with rucaparib alone) 104% | viability ([16]; at 0.0195 µM, OCI-P5x cells, without rucaparib) 115% | viability ([16]; at 0.0781 µM, OCI-C5x cells, with rucaparib 10 µM, 100% = cells with rucaparib alone) 103% | viability ([16]; at 0.0781 µM, OCI-C5x cells, without rucaparib) 122% | viability ([16]; at 0.0781 µM, OCI-P5x cells, with rucaparib 20 µM, 100% = cells with rucaparib alone) 101% | viability ([16]; at 0.0781 µM, OCI-P5x cells, without rucaparib) 115% | viability ([16]; at 0.313 µM, OCI-C5x cells, with rucaparib 10 µM, 100% = cells with rucaparib alone) 103% | viability ([16]; at 0.313 µM, OCI-C5x cells, without rucaparib) 114% | viability ([16]; at 0.313 µM, OCI-P5x cells, without rucaparib) 109% | viability ([16]; at 1.25 µM, OCI-C5x cells, with rucaparib 10 µM, 100% = cells with rucaparib alone) 101% | viability ([16]; at 1.25 µM, OCI-C5x cells, without rucaparib) 115% | viability ([16]; at 1.25 µM, OCI-P5x cells, without rucaparib) 105% | viability ([16]; at 5 µM, OCI-C5x cells, with rucaparib 10 µM, 100% = cells with rucaparib alone) 101% | viability ([16]; at 5 µM, OCI-C5x cells, without rucaparib) 104% | remaining NAD [13] 10 nM | luciferase signal [14] 20 AU | log fold change Tl+ flux (F380Y) 0.0395 | log fold change Tl+ flux (F380Y/beta1) 0.0141 | log fold change Tl+ flux (F380Y/beta2Delta) -0.0201 | log fold change Tl+ flux (F380Y/beta4) 0.0201 | log fold change Tl+ flux [15] 0.0114
8.1%: nuclear beta-catenin stimulation ([1]; stimulation, at 2 µM)
